# Reference: PubChem BioAssay AID1645860 (Buhrlage Lab, Dana-Farber Cancer Institute and Novartis …, 2021)
# Among all 47,000 compounds or so, about 2,500 (5.3%) were called active. No stated cut-off is given here; in the data, active means inhibition above about 30%; inactive means the rest. The full list was thinned out, with actives kept by preference.
# Target: Ubiquitin carboxyl-terminal hydrolase 30 (Homo sapiens) (UniProt Q70CQ3)
# Assay: blocks human USP30 ubiquitin-rhodamine cleavage (AID 1645860)
# Details: purified USP30, Ub-rhodamine cleavage fluorescence; at 25 µM; stronger effect = higher value
# Sequence of Ubiquitin carboxyl-terminal hydrolase 30 (Homo sapiens) (Q70CQ3 whole entry, looked up): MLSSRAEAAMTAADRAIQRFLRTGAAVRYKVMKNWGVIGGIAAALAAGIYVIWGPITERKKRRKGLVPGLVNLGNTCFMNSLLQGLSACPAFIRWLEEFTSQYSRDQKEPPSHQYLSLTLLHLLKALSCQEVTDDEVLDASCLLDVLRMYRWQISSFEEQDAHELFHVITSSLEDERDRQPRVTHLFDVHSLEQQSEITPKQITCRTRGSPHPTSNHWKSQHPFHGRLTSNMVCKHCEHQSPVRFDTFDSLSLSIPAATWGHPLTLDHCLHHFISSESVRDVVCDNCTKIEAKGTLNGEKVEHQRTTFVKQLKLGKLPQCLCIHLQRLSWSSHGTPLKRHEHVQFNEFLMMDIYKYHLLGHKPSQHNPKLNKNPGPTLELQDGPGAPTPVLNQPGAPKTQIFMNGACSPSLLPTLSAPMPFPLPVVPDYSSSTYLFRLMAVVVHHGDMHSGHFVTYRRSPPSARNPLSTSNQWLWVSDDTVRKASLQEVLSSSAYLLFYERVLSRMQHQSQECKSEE
row,Structure (SMILES),inhibition
1,Cc1ccc2c(=O)cc(CN(C)Cc3ccc(F)cc3)[nH]c2c1C,-7.81% (inactive)
2,Cc1cccc(NC(=O)Cn2c(=O)n(Cc3nc(C)no3)c(=O)c3ccccc32)c1,14.7% (inactive)
3,CC(CCc1ccccc1)NC(=O)c1cc2cc(Oc3ccccc3)ccc2[nH]1 (centres undefined),8.29% (inactive)
4,O=c1c2ccccc2c(-c2nc(-c3ccncc3)no2)cn1-c1ccc(F)cc1,44.8% (active)
5,O=C(CC1(O)C(=O)N(Cc2cccc3ccccc23)c2ccccc21)c1cccc2ccccc12 (centres undefined),2.93% (inactive)
6,CSc1nc2c(c(Nc3ccc(C(C)=O)cc3)n1)CCC2,80.5% (active)
7,CCOc1ccccc1NC(=O)Nc1cc(-c2nc3ccccc3o2)ccc1OC,58.5% (active)
8,COc1ccccc1NC(=O)N1CCN(Cc2nc3ccccc3o2)CC1,7.46% (inactive)
9,CC(C)[C@H](NC(=O)N1CCn2c1nc1ccccc12)C(=O)NC1CC1,16% (inactive)
10,COc1cc(NS(=O)(=O)c2ccc3c(c2)N(C)CCO3)cc(OC)c1,0.0144% (inactive)
11,CC(=O)Nc1ccc(C(=O)NCCn2c(C)nc3ccccc32)cc1,27.4% (inactive)
12,Cc1cc2c(cc1S(=O)(=O)N1CCC(C(=O)N(C)Cc3ccco3)CC1)OCC(=O)N2,26.1% (inactive)
13,O=C(COC(=O)c1ccc2[nH]c3c(c2c1)CCCC3)Nc1ccc(N2CCOCC2)cc1,-55.7% (inactive)
14,COc1cc(O)ccc1CN1CCCC12Cc1ccccc1CNC2=O (centres undefined),-28% (inactive)
15,O=C(Nc1ccc(N2CCN(C3CCCC3)C2=O)nc1)c1cccnc1,-14.2% (inactive)
16,O=C(CN1C(=O)C2CCCC2=Nc2ccccc21)Nc1ccc(F)cc1F (centres undefined),32.2% (active)
17,COc1cccc(NC(=O)N2CC[C@H]3N(C)CC[C@@]3(C(=O)N3CCCC3)CC2)c1,-23.3% (inactive)
18,COc1ccc(-c2nc(N(Cc3ccccc3)C(=O)CN3CCOCC3)sc2C)cc1,-14.4% (inactive)
19,COc1cn(CC(=O)Nc2cccc(C)c2)c(CSc2ccc(C)cc2)cc1=O,-0.0406% (inactive)
20,Cc1nn(-c2cccc(F)c2)c2c1c(C)c(CCC(=O)NCc1ccccn1)c(=O)n2C,58.6% (active)
21,COc1ccccc1OCC(=O)Nc1cc(C(F)(F)F)ccc1N1CCCCC1,-1.33% (inactive)
22,c1ccc(Sc2nc(-c3ccccc3)nc3ccsc23)cc1,-19% (inactive)

row,Structure (SMILES),inhibition
1,CC(C)NC(=O)CN1C(=O)CC(C)Sc2ccc(S(=O)(=O)N3CCCCC3)cc21 (centres undefined),86.3% (active)
2,CC(C)(C)c1ccc(-c2nnc3n2-c2ccccc2SC3)cc1,56.7% (active)
3,COc1ccc(CNC(=O)c2cccc3cccnc23)cc1,-9.33% (inactive)
4,CC(CNC(=O)c1csc(C(=O)N2CCCC2)n1)c1ccccc1 (centres undefined),-12% (inactive)
5,CN(C)c1ccc(CNC(=O)c2cc(CN3CCOCC3)on2)cc1,22% (inactive)
6,O=C(NC1CCCCC1)c1ccc2c(=O)nc3c(-c4ccccc4F)n[nH]n3c2c1,-42.8% (inactive)
7,CCCc1cc(=O)oc2cc(OC(=O)C3CCN(C(=O)c4ccc(Cl)cc4)CC3)ccc12,29.6% (inactive)
8,COc1ccc2[nH]c3c(c2c1)CCN1C(=O)N([C@@H](C)C(=O)NCC(=O)O)C(=O)[C@]31C,-8.05% (inactive)
9,O=C(CCN1C(=O)c2cccnc2Sc2ccccc21)Nc1cc(F)ccc1F,14.9% (inactive)
10,O=C(NCc1ccccn1)C1CCCN(c2ccc(-c3ccccc3)nn2)C1 (centres undefined),23.1% (inactive)
11,Cc1cccc(NC(=O)c2ccc(N3CCC(C)CC3)c([N+](=O)[O-])c2)c1C,-29.1% (inactive)
12,COc1ccc(CN=C2NS(=O)(=O)C(c3ccc(F)cc3)=C2C)cc1OC,37% (active)
13,Cc1cc(C)nc(N(C(=O)C2CC2)c2ccc(OC(F)(F)F)cc2)n1,-22.9% (inactive)
14,CCOc1nc2cccnc2n(CC(=O)Nc2ccc(F)cc2F)c1=O,-13% (inactive)
15,Cc1ccc(CC(=O)N2CCN(C(=O)c3cc(-c4ccccn4)n[nH]3)CC2)cc1,4.03% (inactive)
16,O=S(=O)(Nc1ccccc1Cc1ccccc1)c1ccccc1F,16.2% (inactive)
17,Fc1ccccc1CNc1nnc(-c2nnc(C3CC3)o2)c2ccccc12,23.3% (inactive)
18,CC(C)c1noc(-c2ccc(-n3cnc(C(=O)NC4CC4)c3)nc2)n1,1.32% (inactive)
19,CSc1nccc(-c2ccc(F)cc2)c1C#N,30.3% (active)
20,Cc1cc(C)c(S(=O)(=O)Nc2ccc(Cn3cncn3)cc2)cc1C,-29.3% (inactive)
21,Cc1c(C(=O)O)[nH]c2ccccc12,-68.1% (inactive)
22,CCOc1ccc2[nH]c3c(=O)n(Cc4cccnc4)cnc3c2c1,22% (inactive)
